# Results published in paper PMC7862700, “An all-to-all approach to the identification of sequence-specific readers for epigenetic DNA modifications on cytosine”.
# How the values were obtained:
# Assay in all cases: DAPPL (digital affinity profiling via proximity ligation, sequencing); 10 mM Tris-HCl pH 7.5, 50 mM NaCl, 1 mM DTT, 4% glycerol, room temperature, 30 min; GST-TFs on glutathione beads, 16-mer random dsDNA library, 0.1% formaldehyde crosslink after washing; high values mean tight binding
# [1] = target: T1, FEV (Homo sapiens, UniProt Q99581 1-238); details: protein: recombinant; tags: N-terminal GST; dsDNA, one strand shown
# T1 sequence: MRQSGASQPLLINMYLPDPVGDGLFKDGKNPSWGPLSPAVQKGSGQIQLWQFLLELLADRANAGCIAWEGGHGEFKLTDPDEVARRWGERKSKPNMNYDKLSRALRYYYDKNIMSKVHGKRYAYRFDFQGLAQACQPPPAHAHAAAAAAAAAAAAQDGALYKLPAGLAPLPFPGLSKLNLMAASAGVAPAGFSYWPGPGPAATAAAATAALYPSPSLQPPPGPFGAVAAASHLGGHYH
# How it was run: (§1)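 Sequencing on an Illumina NextSeq500 followed washing, crosslinking with 0.1% formaldehyde, proximity ligation (BsaI/T4 ligase, 1 h, 37 °C) and PCR amplification of pools that had been incubated for 30 min at room temperature with 200 nmole of a random double-stranded 16-mer DNA library in Tris/NaCl/DTT/glycerol buffer. Each pool held DNA-barcoded human transcription factors, expressed in yeast as GST fusions and captured on glutathione beads, plus a tag-only sample. Binding signal is a hexamer's read frequency for a factor divided by its frequency in the tag-only sample.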
# [2] = target: ETV5 (Homo sapiens, UniProt P41161 1-510); details: protein: recombinant; tags: N-terminal GST; dsDNA, one strand shown
# Sequence of ETV5 (P41161 whole entry): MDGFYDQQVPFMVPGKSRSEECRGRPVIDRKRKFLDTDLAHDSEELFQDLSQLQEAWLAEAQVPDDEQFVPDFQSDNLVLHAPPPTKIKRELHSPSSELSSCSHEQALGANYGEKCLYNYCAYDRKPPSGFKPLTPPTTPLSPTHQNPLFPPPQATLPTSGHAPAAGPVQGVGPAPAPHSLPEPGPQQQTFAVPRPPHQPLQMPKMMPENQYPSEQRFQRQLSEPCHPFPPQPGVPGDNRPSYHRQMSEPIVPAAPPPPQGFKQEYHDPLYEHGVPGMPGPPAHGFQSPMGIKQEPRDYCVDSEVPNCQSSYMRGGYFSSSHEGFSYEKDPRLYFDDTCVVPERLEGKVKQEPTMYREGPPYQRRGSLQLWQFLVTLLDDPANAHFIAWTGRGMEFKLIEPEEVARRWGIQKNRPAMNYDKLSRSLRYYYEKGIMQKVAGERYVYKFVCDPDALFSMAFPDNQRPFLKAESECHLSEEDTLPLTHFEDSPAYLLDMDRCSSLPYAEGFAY
# How it was run: as §1
# [3] = target: HSF1 (Homo sapiens, UniProt Q00613 1-529); details: protein: recombinant; tags: N-terminal GST; chain copies: 3; dsDNA, one strand shown
# Sequence of HSF1 (Q00613 whole entry): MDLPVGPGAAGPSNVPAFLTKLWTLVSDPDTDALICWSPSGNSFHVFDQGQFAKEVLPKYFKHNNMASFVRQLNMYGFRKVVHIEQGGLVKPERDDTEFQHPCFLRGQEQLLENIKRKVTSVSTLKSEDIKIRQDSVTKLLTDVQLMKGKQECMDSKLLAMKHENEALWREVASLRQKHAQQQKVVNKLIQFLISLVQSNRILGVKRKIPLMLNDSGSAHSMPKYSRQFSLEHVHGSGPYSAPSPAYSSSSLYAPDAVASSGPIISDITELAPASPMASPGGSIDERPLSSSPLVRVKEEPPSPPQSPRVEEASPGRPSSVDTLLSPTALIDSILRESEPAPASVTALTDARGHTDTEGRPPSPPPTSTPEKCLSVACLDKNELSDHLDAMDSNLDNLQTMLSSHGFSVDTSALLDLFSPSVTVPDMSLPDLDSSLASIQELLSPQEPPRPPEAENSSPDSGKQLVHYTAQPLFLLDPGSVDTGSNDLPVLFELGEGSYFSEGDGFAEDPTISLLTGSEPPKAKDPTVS
# How it was run: as §1
# [4] = target: T2, SPIC (Homo sapiens, UniProt Q8N5J4 1-248); details: protein: recombinant; tags: N-terminal GST; dsDNA, one strand shown
# T2 sequence: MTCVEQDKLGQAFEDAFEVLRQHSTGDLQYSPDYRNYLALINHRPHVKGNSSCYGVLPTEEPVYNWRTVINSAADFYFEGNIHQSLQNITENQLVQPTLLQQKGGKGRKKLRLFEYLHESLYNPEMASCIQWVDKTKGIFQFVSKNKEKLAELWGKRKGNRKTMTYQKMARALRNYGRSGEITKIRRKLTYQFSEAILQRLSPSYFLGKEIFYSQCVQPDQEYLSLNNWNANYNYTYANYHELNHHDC
# How it was run: as §1
# [5] = target: ELF4 (Homo sapiens, UniProt Q99607 1-663); details: protein: recombinant; tags: N-terminal GST; dsDNA, one strand shown
# Sequence of ELF4 (Q99607 whole entry): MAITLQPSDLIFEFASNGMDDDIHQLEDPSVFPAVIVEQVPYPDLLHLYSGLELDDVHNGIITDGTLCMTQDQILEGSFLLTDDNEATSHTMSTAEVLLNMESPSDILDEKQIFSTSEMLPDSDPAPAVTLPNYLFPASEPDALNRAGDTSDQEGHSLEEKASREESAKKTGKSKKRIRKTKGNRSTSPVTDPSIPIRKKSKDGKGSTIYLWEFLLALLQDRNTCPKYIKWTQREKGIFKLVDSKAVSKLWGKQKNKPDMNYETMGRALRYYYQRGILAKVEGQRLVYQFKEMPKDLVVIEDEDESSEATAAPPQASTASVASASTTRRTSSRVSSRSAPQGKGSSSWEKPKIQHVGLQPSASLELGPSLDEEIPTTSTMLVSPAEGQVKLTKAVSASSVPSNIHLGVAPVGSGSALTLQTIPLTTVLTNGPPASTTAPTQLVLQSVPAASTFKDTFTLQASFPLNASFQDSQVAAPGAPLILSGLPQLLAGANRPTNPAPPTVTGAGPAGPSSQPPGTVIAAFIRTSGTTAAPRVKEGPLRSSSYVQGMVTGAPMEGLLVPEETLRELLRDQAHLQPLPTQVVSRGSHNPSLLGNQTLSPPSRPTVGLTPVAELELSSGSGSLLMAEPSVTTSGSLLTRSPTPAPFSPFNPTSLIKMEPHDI
# How it was run: as §1
# [6] = target: T3, ELK4 (Homo sapiens, UniProt P28324-2 1-405); details: protein: recombinant; tags: N-terminal GST; dsDNA, one strand shown
# T3 sequence: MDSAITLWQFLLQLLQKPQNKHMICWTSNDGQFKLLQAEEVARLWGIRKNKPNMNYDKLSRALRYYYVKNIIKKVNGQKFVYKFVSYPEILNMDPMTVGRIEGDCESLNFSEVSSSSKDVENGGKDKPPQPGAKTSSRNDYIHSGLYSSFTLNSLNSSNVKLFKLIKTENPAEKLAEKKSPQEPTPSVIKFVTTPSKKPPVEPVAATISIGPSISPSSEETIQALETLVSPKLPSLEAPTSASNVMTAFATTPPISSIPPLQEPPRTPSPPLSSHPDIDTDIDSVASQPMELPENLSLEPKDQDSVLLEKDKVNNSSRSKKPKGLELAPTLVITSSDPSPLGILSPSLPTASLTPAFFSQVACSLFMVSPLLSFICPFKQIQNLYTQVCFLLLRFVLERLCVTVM
# How it was run: as §1
# [7] = target: T4, ETV2 (Homo sapiens, UniProt O00321 1-342); details: protein: recombinant; tags: N-terminal GST; dsDNA, one strand shown
# T4 sequence: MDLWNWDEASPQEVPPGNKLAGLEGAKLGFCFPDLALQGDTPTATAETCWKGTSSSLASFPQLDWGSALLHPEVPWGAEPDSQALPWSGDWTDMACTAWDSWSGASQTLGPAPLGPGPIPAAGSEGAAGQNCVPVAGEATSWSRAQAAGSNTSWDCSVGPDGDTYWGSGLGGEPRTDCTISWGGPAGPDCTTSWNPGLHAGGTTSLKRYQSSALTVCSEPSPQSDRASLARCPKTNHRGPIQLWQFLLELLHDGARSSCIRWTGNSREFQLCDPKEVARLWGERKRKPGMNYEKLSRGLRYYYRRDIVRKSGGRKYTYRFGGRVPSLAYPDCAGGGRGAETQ
# How it was run: as §1
# [8] = target: T5, ELF3 (Homo sapiens, UniProt P78545 1-371); details: protein: recombinant; tags: N-terminal GST; dsDNA, one strand shown
# T5 sequence: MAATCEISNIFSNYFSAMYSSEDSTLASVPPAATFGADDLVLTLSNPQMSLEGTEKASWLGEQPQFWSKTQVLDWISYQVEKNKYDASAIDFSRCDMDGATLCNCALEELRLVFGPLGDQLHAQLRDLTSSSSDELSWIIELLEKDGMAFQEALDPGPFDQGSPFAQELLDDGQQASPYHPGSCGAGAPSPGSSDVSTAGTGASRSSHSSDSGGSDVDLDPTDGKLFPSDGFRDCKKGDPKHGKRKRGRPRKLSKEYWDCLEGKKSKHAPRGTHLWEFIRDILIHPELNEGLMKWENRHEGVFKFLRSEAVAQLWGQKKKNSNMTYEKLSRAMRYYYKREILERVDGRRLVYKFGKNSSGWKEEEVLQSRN
# How it was run: as §1
# [9] = target: CRX (Homo sapiens, UniProt O43186 1-299); details: protein: recombinant; tags: N-terminal GST; dsDNA, one strand shown
# Sequence of CRX (O43186 whole entry): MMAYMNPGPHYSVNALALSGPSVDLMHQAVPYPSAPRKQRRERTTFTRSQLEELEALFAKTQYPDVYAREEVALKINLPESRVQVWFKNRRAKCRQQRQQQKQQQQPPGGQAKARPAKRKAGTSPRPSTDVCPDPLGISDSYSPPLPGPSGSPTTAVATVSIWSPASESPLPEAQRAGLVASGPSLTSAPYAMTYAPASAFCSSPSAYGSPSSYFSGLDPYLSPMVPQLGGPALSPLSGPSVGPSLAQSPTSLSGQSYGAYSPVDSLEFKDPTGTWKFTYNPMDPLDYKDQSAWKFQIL
# How it was run: as §1
# [10] = target: ETV1 (Homo sapiens, UniProt P50549 1-477); details: protein: recombinant; tags: N-terminal GST; dsDNA, one strand shown
# Sequence of ETV1 (P50549 whole entry): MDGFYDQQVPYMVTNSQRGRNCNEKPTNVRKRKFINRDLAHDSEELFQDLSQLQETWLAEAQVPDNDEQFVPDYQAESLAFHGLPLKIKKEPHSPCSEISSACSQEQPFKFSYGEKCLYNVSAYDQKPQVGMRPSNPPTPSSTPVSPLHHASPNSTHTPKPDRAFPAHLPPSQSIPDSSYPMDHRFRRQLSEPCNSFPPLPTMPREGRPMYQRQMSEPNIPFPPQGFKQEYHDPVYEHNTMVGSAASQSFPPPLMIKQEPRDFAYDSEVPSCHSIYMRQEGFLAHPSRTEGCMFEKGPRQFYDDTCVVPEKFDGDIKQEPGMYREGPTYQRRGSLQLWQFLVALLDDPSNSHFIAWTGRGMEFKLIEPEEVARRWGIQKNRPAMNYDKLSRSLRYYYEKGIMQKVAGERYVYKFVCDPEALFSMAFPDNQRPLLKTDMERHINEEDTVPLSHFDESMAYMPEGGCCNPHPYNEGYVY
# How it was run: as §1
# [11] = target: T6, ERF (Homo sapiens, UniProt P50548 1-548); details: protein: recombinant; tags: N-terminal GST; dsDNA, one strand shown
# T6 sequence: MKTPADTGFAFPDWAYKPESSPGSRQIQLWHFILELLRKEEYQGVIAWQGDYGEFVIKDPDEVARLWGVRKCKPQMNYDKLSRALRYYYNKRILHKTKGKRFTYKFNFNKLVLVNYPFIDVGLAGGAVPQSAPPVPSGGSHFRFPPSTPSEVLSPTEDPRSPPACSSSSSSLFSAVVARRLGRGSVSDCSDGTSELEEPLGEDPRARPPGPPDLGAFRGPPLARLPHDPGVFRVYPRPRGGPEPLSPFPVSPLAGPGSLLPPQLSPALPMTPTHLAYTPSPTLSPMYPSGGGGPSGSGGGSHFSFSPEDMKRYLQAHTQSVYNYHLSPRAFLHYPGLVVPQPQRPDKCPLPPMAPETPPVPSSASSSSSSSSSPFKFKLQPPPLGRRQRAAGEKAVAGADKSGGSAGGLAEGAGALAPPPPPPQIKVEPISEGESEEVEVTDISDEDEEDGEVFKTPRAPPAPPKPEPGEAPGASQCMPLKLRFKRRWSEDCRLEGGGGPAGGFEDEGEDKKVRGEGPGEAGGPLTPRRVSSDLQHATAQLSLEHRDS
# How it was run: as §1
# [12] = target: T7, ETV3L (Homo sapiens, UniProt Q6ZN32 1-361); details: protein: recombinant; tags: N-terminal GST; dsDNA, one strand shown
# T7 sequence: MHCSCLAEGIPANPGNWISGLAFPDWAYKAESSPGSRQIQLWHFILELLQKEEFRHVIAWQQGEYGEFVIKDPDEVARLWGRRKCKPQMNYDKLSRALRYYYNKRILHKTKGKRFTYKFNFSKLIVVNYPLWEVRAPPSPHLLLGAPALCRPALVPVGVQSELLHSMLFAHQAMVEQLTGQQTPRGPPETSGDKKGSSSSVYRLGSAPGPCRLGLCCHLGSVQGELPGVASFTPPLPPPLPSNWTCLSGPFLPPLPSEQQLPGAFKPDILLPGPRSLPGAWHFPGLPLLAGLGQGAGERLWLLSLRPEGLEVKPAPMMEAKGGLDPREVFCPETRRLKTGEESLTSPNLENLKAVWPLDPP
# How it was run: as §1
# [13] = target: T8, SPDEF (Homo sapiens, UniProt O95238 1-335); details: protein: recombinant; tags: N-terminal GST; dsDNA, one strand shown
# T8 sequence: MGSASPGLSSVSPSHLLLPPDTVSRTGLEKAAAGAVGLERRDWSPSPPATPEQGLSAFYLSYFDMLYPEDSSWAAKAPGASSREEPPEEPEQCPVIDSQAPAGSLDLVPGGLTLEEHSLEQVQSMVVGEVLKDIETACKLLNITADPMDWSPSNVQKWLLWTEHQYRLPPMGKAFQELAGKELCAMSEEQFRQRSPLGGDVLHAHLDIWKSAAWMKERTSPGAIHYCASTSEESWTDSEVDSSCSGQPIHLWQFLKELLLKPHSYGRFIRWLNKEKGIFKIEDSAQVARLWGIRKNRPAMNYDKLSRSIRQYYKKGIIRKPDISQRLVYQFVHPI
# How it was run: as §1
# [14] = target: T9, ETV7 (Homo sapiens, UniProt Q9Y603 1-341); details: protein: recombinant; tags: N-terminal GST; dsDNA, one strand shown
# T9 sequence: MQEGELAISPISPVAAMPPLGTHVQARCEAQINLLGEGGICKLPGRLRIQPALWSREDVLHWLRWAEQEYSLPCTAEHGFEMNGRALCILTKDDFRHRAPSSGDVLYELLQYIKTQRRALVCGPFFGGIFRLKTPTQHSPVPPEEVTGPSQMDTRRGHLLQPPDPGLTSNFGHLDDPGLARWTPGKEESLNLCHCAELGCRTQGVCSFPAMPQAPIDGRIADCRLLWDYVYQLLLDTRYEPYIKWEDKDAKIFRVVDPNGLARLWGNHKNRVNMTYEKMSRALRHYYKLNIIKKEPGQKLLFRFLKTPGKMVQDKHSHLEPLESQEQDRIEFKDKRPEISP
# How it was run: as §1
# [15] = target: T10, ELF5 (Homo sapiens, UniProt Q9UKW6-2 1-255); details: protein: recombinant; tags: N-terminal GST; dsDNA, one strand shown
# T10 sequence: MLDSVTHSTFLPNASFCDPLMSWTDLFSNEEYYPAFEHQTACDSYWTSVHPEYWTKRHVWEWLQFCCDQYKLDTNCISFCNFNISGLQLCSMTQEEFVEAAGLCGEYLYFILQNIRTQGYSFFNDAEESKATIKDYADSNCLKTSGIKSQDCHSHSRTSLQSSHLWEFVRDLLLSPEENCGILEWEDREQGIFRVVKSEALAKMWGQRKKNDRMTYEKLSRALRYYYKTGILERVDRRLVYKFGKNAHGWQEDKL
# How it was run: as §1
# [16] = target: T11, ETV3 (Homo sapiens, UniProt P41162-2 1-143); details: protein: recombinant; tags: N-terminal GST; dsDNA, one strand shown
# T11 sequence: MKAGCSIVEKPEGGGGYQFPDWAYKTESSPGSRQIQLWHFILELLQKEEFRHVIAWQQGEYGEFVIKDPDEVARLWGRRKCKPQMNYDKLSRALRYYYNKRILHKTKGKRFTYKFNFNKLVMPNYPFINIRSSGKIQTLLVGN
# How it was run: as §1
# [17] = target: ETV6 (Homo sapiens, UniProt P41212 1-452); details: protein: recombinant; tags: N-terminal GST; dsDNA, one strand shown
# Sequence of ETV6 (P41212 whole entry): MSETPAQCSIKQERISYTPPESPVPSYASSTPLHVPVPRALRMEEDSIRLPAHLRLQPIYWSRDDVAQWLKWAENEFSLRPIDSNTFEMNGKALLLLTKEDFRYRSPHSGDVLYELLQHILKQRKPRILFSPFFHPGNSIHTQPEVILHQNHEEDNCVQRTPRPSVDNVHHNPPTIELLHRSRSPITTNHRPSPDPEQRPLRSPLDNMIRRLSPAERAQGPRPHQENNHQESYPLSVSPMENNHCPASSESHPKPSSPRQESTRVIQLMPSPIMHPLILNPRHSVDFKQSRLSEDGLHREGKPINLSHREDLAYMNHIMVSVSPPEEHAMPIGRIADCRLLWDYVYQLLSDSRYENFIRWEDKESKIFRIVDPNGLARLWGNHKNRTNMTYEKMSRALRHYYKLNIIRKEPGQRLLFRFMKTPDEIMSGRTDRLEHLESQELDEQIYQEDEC
# How it was run: as §1
sequence,measurement,setting,value
TCTGGG,binding signal,[1],"1.13 fold enrichment (6-mer frequency, TF over GST control)"
same,binding signal,[2],"1.13 fold enrichment (6-mer frequency, TF over GST control)"
same,binding signal,[3],"1.4 fold enrichment (6-mer frequency, TF over GST control)"
same,binding signal,[4],"1.11 fold enrichment (6-mer frequency, TF over GST control)"
same,binding signal,[5],"1.08 fold enrichment (6-mer frequency, TF over GST control)"
same,binding signal,[6],"1.22 fold enrichment (6-mer frequency, TF over GST control)"
same,binding signal,[7],"1.19 fold enrichment (6-mer frequency, TF over GST control)"
same,binding signal,[8],"1.12 fold enrichment (6-mer frequency, TF over GST control)"
same,binding signal,[9],"1.1 fold enrichment (6-mer frequency, TF over GST control)"
same,binding signal,[10],"1.04 fold enrichment (6-mer frequency, TF over GST control)"
same,binding signal,[11],"1.16 fold enrichment (6-mer frequency, TF over GST control)"
same,binding signal,[12],"1.11 fold enrichment (6-mer frequency, TF over GST control)"
same,binding signal,[13],"1.07 fold enrichment (6-mer frequency, TF over GST control)"
same,binding signal,[14],"1.07 fold enrichment (6-mer frequency, TF over GST control)"
same,binding signal,[15],"1.08 fold enrichment (6-mer frequency, TF over GST control)"
same,binding signal,[16],"1.09 fold enrichment (6-mer frequency, TF over GST control)"
same,binding signal,[17],"1.14 fold enrichment (6-mer frequency, TF over GST control)"
